# Data published in the supplement of paper PMC10338343.
# ± gives the standard deviation.
# Test system: MILI (PIWIL2) piRISC loaded with L1MC piRNA (26 nt)
# Experiment: pre-steady-state target cleavage rate (min^-1); guide: L1MC piRNA 5'p-UAACUAAAUACUAUGCAAGCUGUAGG; MIWI and MILI are mouse PIWI proteins and EfPiwi is from a freshwater sponge; tags in brackets are library labels; higher = faster piRNA-guided slicing of the target
# Conditions: auxiliary factor: 500 nM mouse GTSF1
# Procedure, shortened: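 Cleave-'n-Seq: a transcribed, DNA-blocked target RNA library (0.1 nM) was mixed with 1 nM active affinity-purified piRISC carrying one synthetic guide, with or without 500 nM GTSF1 partner protein, in HEPES–potassium acetate buffer at 33 °C for 0–8 or 0–960 min. Uncleaved targets were sequenced and normalised to depth and to weakly complementary targets. Three trials were pooled, and k3 was capped at 0.0001 min^-1. The pre-steady-state cleavage rate came from a burst-and-steady-state fit.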
row,Sequence,pre-steady-state target cleavage rate
1,UCCUCCUACAGCUUGCUUAGUAUUUAGUAA,0.203 ± 0.017
2,UCCUGGAACAGCUUGCAUAGUAUUUGAGUUA,0.209 ± 0.035
3,UCCUGGAUCAGCUUAGCAUAGUAUUUAGUUA,0.232 ± 0.018
4,UCCUGGUACAGCUUGCAUAGUAUUAUGUUA,0.131 ± 0.032
5,UCCUGGAUGAGCUAUGCAUAGUAUUUAGUUA,0.202 ± 0.013
6,UCCUGCAACAGCUUGCAAAGUAUUUAGUUA,0.166 ± 0.012
7,UCCUGGAUGUCCUUGCAUAGUAUUUAGUUU [g2:g19:cont:t1U],0.17 ± 0.022
8,UCCUGCUACUGCUUGCAUAGUUUUUAGUUA,0.0524 ± 0.011
9,UCCUGGAUCAGCUUGCAUAGUAUUUAGGUUA,0.271 ± 0.027
10,UCCUGGAUGUGCUAUGCAUAGUAUUUAGUUA,0.141 ± 0.018
11,UCCUGCUUCAGCUUGCAUAGUAUUUAGUAA,0.224 ± 0.025
12,UCCUGCUACAGCUUGCAUACUAUUUAGUUA,0.0775 ± 0.012
13,UCCUGGUACAGCUUGCAUAGUAUAAUGUUA,0.175 ± 0.036
14,UCCUGCUACAGCUUGCAUAGUAUUCAGUUA,0.244 ± 0.038
15,UCCUGGAACAGCUUCAUAGUAUUUAGUUA,0.252 ± 0.015
16,UCCUCCUACAGCUUGCAUAGUAUCUUAGUUA,0.285 ± 0.022
17,UCCUGCUUCAGCUUGCAUAGUAUUAAGUUA,0.13 ± 0.02
18,UCCUCCUACAGCUUACAUAGUAUUUAGUUA,0.276 ± 0.016
19,UCCUGGAUGUGCUGUGCAUAGUAUUUAGUUA,0.131 ± 0.015
20,UCCUGGAACUGCUUGCUUAGUAUUUAGUUA,0.206 ± 0.019

row,Sequence,pre-steady-state target cleavage rate
1,UCCUGGAUGUGCAUGCAUAGUAUUUAGAAA,0.0733 ± 0.013
2,UCCUGCUACAGCAUGGAUAGUAUUUAGUUA,0.257 ± 0.021
3,UCCUGGUUCAGCUUGCAUAGUAUAUAGUUA,0.198 ± 0.034
4,UCCUGGUACAGCUACCAUAGUAUUUAGUUA,0.305 ± 0.044
5,UCCUGGUAGAGCUUGCAUAGUUUUUAGUUA,0.0231 ± 0.005
6,UCCUGGUACAGCUUGCAUAGUAGUUAGUUA,0.2 ± 0.034
7,UCCUGGAUCAGCUUGCAUAGUAUUAUGUUA,0.122 ± 0.021
8,UCCUCAUACAGCUUGCAUAGUAUUUAGUUA,0.319 ± 0.015
9,UCCUGGAUGAGCAUGCAUAGUAUUUAGUAA,0.21 ± 0.024
10,UCCUGCUACAGCAUGCAUAGUAUUUAGUAA,0.277 ± 0.03
11,UCCUGCUACAGCUUGCUUAGUUUUUAGUUA,0.0712 ± 0.011
12,UCCUGGAACAGCUUGCAUUGUAUUUAGUUA,0.18 ± 0.014
13,UCCUGGUACUGCUAGCAUAGUAUUUAGUUA,0.174 ± 0.02
14,UCCUGGAAGAGCUUGCAUAGUAUUUAGUUA,0.223 ± 0.014
15,UCCUGGAACAGCUUGCAUAGUAUUUAGUUU [g2:g23:cont:t1U],0.278 ± 0.02
16,UCCUGGAUGUCGAUGCAUAGUAUUUAGUUUA,0.0871 ± 0.014
17,UCCUGGAACAGCUUGCAUACUAUUUAGUUA,0.0842 ± 0.014
18,UCCUGGAACAGCGUUGCAUAGUAUUUAGUUA,0.203 ± 0.017
19,UCCUGGUACAGCAUGCUUAGUAUUUAGUUA,0.208 ± 0.025
20,UCCUGGAACAGCUUGCUUUGUAUUUAGUUA,0.182 ± 0.019

# Same assay, conditions: auxiliary factor: none (no GTSF1)
row,Sequence,pre-steady-state target cleavage rate
1,UCCUCCUACAGCUUGCUUAGUAUUUAGUAA,0.0037 ± 0.0021
2,UCCUGGAACAGCUUGCAUAGUAUUUGAGUUA,0.00299 ± 0.003
3,UCCUGGAUCAGCUUAGCAUAGUAUUUAGUUA,0.00685 ± 0.0027
4,UCCUGGUACAGCUUGCAUAGUAUUAUGUUA,0.00435 ± 0.0031
5,UCCUGGAUGAGCUAUGCAUAGUAUUUAGUUA,0.0126 ± 0.0025
6,UCCUGCAACAGCUUGCAAAGUAUUUAGUUA,0.00683 ± 0.0024
7,UCCUGGAUGUCCUUGCAUAGUAUUUAGUUU [g2:g19:cont:t1U],0.0113 ± 0.0024
8,UCCUGCUACUGCUUGCAUAGUUUUUAGUUA,0.00424 ± 0.0018
9,UCCUGGAUCAGCUUGCAUAGUAUUUAGGUUA,0.00531 ± 0.0025
10,UCCUGGAUGUGCUAUGCAUAGUAUUUAGUUA,0.0069 ± 0.0024
11,UCCUGCUUCAGCUUGCAUAGUAUUUAGUAA,0.00397 ± 0.002
12,UCCUGCUACAGCUUGCAUACUAUUUAGUUA,0.0046 ± 0.0019
13,UCCUGGUACAGCUUGCAUAGUAUAAUGUUA,0.00565 ± 0.0032
14,UCCUGCUACAGCUUGCAUAGUAUUCAGUUA,0.00294 ± 0.0021
15,UCCUGGAACAGCUUCAUAGUAUUUAGUUA,0.00361 ± 0.0026
16,UCCUCCUACAGCUUGCAUAGUAUCUUAGUUA,0.00811 ± 0.0026
17,UCCUGCUUCAGCUUGCAUAGUAUUAAGUUA,0.00279 ± 0.0026
18,UCCUCCUACAGCUUACAUAGUAUUUAGUUA,0.00586 ± 0.0026
19,UCCUGGAUGUGCUGUGCAUAGUAUUUAGUUA,0.00886 ± 0.004
20,UCCUGGAACUGCUUGCUUAGUAUUUAGUUA,0.0116 ± 0.0026

row,Sequence,pre-steady-state target cleavage rate
1,UCCUGGAUGUGCAUGCAUAGUAUUUAGAAA,0.00295 ± 0.0029
2,UCCUGCUACAGCAUGGAUAGUAUUUAGUUA,0.00639 ± 0.0031
3,UCCUGGUUCAGCUUGCAUAGUAUAUAGUUA,0.0112 ± 0.0032
4,UCCUGGUACAGCUACCAUAGUAUUUAGUUA,0.00616 ± 0.0022
5,UCCUGGUAGAGCUUGCAUAGUUUUUAGUUA,0.00498 ± 0.0023
6,UCCUGGUACAGCUUGCAUAGUAGUUAGUUA,0.00513 ± 0.0028
7,UCCUGGAUCAGCUUGCAUAGUAUUAUGUUA,0.00357 ± 0.0028
8,UCCUCAUACAGCUUGCAUAGUAUUUAGUUA,0.0105 ± 0.0029
9,UCCUGGAUGAGCAUGCAUAGUAUUUAGUAA,0.00494 ± 0.0024
10,UCCUGCUACAGCAUGCAUAGUAUUUAGUAA,0.00478 ± 0.0028
11,UCCUGCUACAGCUUGCUUAGUUUUUAGUUA,0.00366 ± 0.0015
12,UCCUGGAACAGCUUGCAUUGUAUUUAGUUA,0.00894 ± 0.0026
13,UCCUGGUACUGCUAGCAUAGUAUUUAGUUA,0.0113 ± 0.003
14,UCCUGGAAGAGCUUGCAUAGUAUUUAGUUA,0.0115 ± 0.0029
15,UCCUGGAACAGCUUGCAUAGUAUUUAGUUU [g2:g23:cont:t1U],0.0155 ± 0.0044
16,UCCUGGAUGUCGAUGCAUAGUAUUUAGUUUA,0.0069 ± 0.0031
17,UCCUGGAACAGCUUGCAUACUAUUUAGUUA,0.00298 ± 0.0025
18,UCCUGGAACAGCGUUGCAUAGUAUUUAGUUA,0.0103 ± 0.0025
19,UCCUGGUACAGCAUGCUUAGUAUUUAGUUA,0.0118 ± 0.0026
20,UCCUGGAACAGCUUGCUUUGUAUUUAGUUA,0.0038 ± 0.0025
